Screening results (PubChem BioAssay)
Rows were chosen to be rich in hits. Some 2.4% of all compounds tested hit in one or more screens of this group.
PINK1 modulator: PINK1 expression modulation. PINK1 immunofluorescence, high-content cytometry, 24 h. actives 0.2% (n = 410,000). Potency, µM (titrated, usually from 76.6 µM), inactives show at the top dose activation (PINK1 increase), usual class: activators; active = well fitted activation curve with a large enough effect; inconclusive = small, poorly fitted or top-dose-only effect; cell line not stated here; also: % of control where 0% means no effect; nearly all actives have a fitted effect of over 65% in size
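A stable cell line was treated with compounds at 5 concentrations for 24 hours, with CCCP as control. PINK1 levels and mitochondrial localization were measured by immunofluorescence with mitochondrial, cell and nuclear markers after fixation, read by laser-scanning cytometry.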
Epigenetic derep: regulators of epigenetic silencing causing reporter derepression in mouse cells; murine LDR cells, GFP reporter derepression, 30 h; Potency, µM (top dose mostly 53.9 µM), without a hit: at the top dose GFP activation, actives largely listed as activators; actives 0.2% (n = 280,000); AID 1865; also: % of control where 0% means no effect; nearly all actives have a fitted effect of over 60% in size
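Reporter derepression read as number of fluorescent GFP-positive objects, 20-120 um in size, counted by laser-scanning cytometer. Mouse LDR line with an epigenetically silenced CMV-GFP locus; compound incubation 30 h, 37 C.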
A549 viability: counter-screen for Nrf2 inhibitors: cytotoxicity in A549 cells | actives 0.16% (n = 390,000) | A549 ARE-Fluc cells, CellTiter-Fluor viability, 18-24 h | Potency, µM (series often up to 46 µM), inactives show at the highest dose activity change, negative = cytotoxicity, actives largely listed as inhibitors; also: % is scaled to controls: 0 for no effect and ±100 for the full control effect
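A549 ARE-Fluc cells in 5% FBS OPTI-MEM, 5000 cells/well, rested 2 h then exposed to compounds in concentration-response for 18-24 h at 37 °C. Viability by CellTiter-Fluor fluorescence (Ex 405/Em 525) after 30 min; luciferase luminescence (BugLite, 15 min, RT) read afterwards.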
Nrf2 ARE act: Nrf2 pathway activation. AREc32 ARE-luciferase reporter (MCF7-derived line), luminescence, 24 h. Potency, µM (top dose mostly 46.1 µM), inactives show at the highest dose activation, usual class: activators. actives 0.31% (n = 410,000); also: % of control where 0% means no effect; nearly all actives have a fitted effect of over 65% in size
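AREc32 cells carrying an ARE-driven firefly luciferase, 1000 cells/well in OPTI-MEM with 5% FBS, dosed after overnight attachment and incubated 24 hr at 37 deg C. Steady-Glo luminescence read after 30 min at RT.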
Nrf2 inh: blocks Nrf2 signaling; Potency, µM (top dose mostly 46 µM), inactives show at the top dose activity change, negative = inhibition, hits mostly inhibitors; AID 504444; A549 ARE-Fluc reporter, luciferase luminescence, 18-24 h; actives 2.1% (n = 360,000); also: % is scaled to controls: 0 for no effect and ±100 for the full control effect; nearly all actives have a fitted effect of over 60% in size
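In this cell-based qHTS, ARE-driven firefly luciferase in A549 cells reports Nrf2 activity; the luminescent signal after BugLite lysis is the measured value, with a prior CellTiter-Fluor read for cell health.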
Starred values were filed as active, the others as inactive; ? = inconclusive; . = not tested or not shown; ! = not confirmed by another sample; [ ] = remark or other dose. Unless noted, calls follow the shape of the dose curve; as a rule, active = well fitted curve in the direction sought with a large enough effect; inconclusive = small, poorly fitted or top-dose-only effect, or another doubt; inactive = no such curve, though single readings can be large; an effect the other way counts as inactive or inconclusive. Potency is read from the fitted curve at half-maximal effect.

SMILES | PINK1 modulator | Epigenetic derep | A549 viability | Nrf2 ARE act | Nrf2 inh
COc1ccc(NC(=O)C2CCN(S(=O)(=O)c3ccc4c(c3)CCCC(=O)N4)CC2)cc1OC | -1% | -1% | 14% | -1% | ?
O=c1oc2ccccc2n1CCn1c2ccccc2c2nc3ccccc3nc21 | 7% | 0% | ? | 0% | ?
C(=N\Nc1nc2ccccc2[nH]1)/c1ccc2c(c1)OCCO2 | 1% | 0% | ? | 3% | 2.6µM*
CCC(NC(=O)CCl)c1ccc(C)cc1 (configuration not stated) | -1% | -4% | ? | ? | 23µM*
CNS(=O)(=O)c1cccc(C(=O)OCC(=O)c2c(N)n(C)c(=O)n(C)c2=O)c1 | 5% | 3% | -2% | 0% | 1%
Cn1c(=O)c2[nH]c(CCCCCCCc3nc4ccccc4[nH]3)nc2n(C)c1=O | 3% | . | ? | 11% | 16µM*
O=[N+]([O-])c1cccc(/C=C/c2ccccn2)c1 | -2% | 10% | ? | ? | ?
O=[N+]([O-])c1ccc(S(=O)(=O)Nc2ccncc2)cc1 | 0% | . | 4% | 0% | -12%
O=C(/C=C\c1ccccc1)c1ccccc1O | . | 0%[10.1 µM] | . | . | .
Cc1ccc(S(=O)(=O)N2[C@@H](c3ccc(C(C)(C)C)cc3)C(C(=O)O)=CC[C@H]2c2ccc3c(c2)OCO3)cc1 | -1% | . | -21% | 1% | 23µM*
CC(Oc1ccc(Br)cc1)C(=O)Nc1nc(-c2ccccn2)cs1 (configuration not stated) | 11% | . | ? | ? | 16µM*
CCOc1ccc(-c2nnc(SCC(=O)Nc3cc(C)on3)o2)cc1 | 4% | ? | -4% | -2% | 15µM*
O=C(/C=C/c1cccc([N+](=O)[O-])c1)Nc1ccc(NC(=O)c2cccs2)cc1 | 7% | 0% | -3% | -1% | -6%
CC(C)Cn1c(C(C)C)nc([N+](=O)[O-])c1Sc1ccc(Cl)cn1 | 1% | 1% | -3% | ? | -16%
c1ccc(N2CCN(c3nc(-c4ccccn4)nc4ccccc34)CC2)cc1 | 2% | -1% | ? | 0% | 16µM*
Cc1cc(C)c(NC(=O)c2ccc(CN3CCc4ccccc4C3)cc2)c(C)c1 | 3% | 5% | ? | 3% | 23µM*
O=S(=O)(NC1CCCC1)c1ccc(S(=O)(=O)N2CCc3ccccc32)cc1 | -4%[38.3 µM] | -1% | ? | 3% | 15µM*
COc1ccc(NC(=S)N=Nc2c(O)[nH]c3ccccc23)cc1 | 1% | 3% | ? | 18% | 9.2µM*
COc1cccc(C2c3c(ncn(-c4ccccc4)c3=N)Oc3ccc4ccccc4c32)c1 (configuration not stated) | . | . | 15µM*! | . | 15µM*!
CCN(CC)S(=O)(=O)c1ccc2oc(SCc3ccc(F)cc3)nc2c1 | 0% | -19% | -17% | 2% | 18µM*
CC(C)CS(=O)(=O)c1oc(-c2ccc(F)cc2)nc1S(=O)(=O)c1ccccc1 | 0% | 2% | ? | -6% | 23µM*
O=C(O)CSc1ncnc2sc(-c3ccccc3)cc12 | 1% | -2% | 0% | 5% | -4%
COc1cc2ccccc2cc1C(=O)N1CC(C)CC(C)C1 (configuration not stated) | 0% | . | -14% | -1% | 12µM*
Cc1c(C(=O)N2CCCC2)sc2ncnc(NCCCN3CCOCC3)c12 | 2% | . | . | . | .
CCNC(=S)N1CCN(C(c2ccccc2)c2ccccc2)CC1 | -1%[38.3 µM] | 0% | -12% | 0% | 26µM*
SMILES | PINK1 modulator | Epigenetic derep | A549 viability | Nrf2 ARE act | Nrf2 inh
CCOc1ccc(C(=O)Nc2ccc(NC(=O)c3ccco3)c(Cl)c2)cc1Cl | 1% | 1% | ? | 0% | 21µM*
CCCCC/C=C\C/C=C\C[C@H](O)/C=C/C=C\CCCC(=O)O | . | 1% | . | . | .
O=C(NCc1ccco1)c1ccc(Cl)c(S(=O)(=O)N2CCOCC2)c1 | -3%[38.3 µM] | 3% | -5% | 0% | 11%
CCc1nn2c(=O)cc(NC3CNC3)nc2s1 | . | . | -1% | . | 8%
COc1ccc(CNC(=O)C2CCN(S(=O)(=O)c3cccc(-c4noc(C)n4)c3)CC2)cc1 | 3% | 0% | 0% | 0% | .
Cc1cc(C)n2ncc(C(=O)NC(C)C)c2n1 | . | . | 12% | . | -4%
C/C(=N/OCC(=O)Nc1ccccc1)c1cccs1 | 0% | 3% | 7% | 3% | .
S=C(Nc1ccc(Nc2ccccc2)cc1)Nc1ccccn1 | 1% | -3%[10.1 µM] | ? | 3% | 21µM*
O=C(O)c1cccc(-c2noc(-c3ccccc3F)n2)c1 | . | . | -3% | . | ?
CCOc1ccc(C(=O)CC(Sc2ccc(C)cc2)C(=O)O)cc1 (configuration not stated) | -1% | 2% | 0% | 18µM* | -3%
COc1cccc(Cn2cccc(NC(=O)Nc3ccccc3C)c2=O)c1 | 4% | 2% | -4% | 9% | ?
CC(=O)c1ccc(NS(=O)(=O)c2cc(-c3cc(C)no3)ccc2C)cc1 | 6% | 0% | -15% | -1% | .
O=C(c1ccc2c(c1)N(Cc1ccc(F)cc1)C(=O)c1ccccc1S2=O)N1CCC(Cc2ccccc2)CC1 (configuration not stated) | 0% | -1% | -24% | 1% | 23µM*
NC(=O)[C@@H]1CCCN1C(=O)CCN1Cc2ccccc2OC(c2ccccc2F)C1 (some centres not stated) | 0% | . | . | . | .
COc1ccc2c(c1)c1nc3ccccc3nc1n2CC(=O)OC(C)C | ? | ? | -28% | 0% | 4.6µM*
COc1cccc(C2C(C(=O)Nc3ccccc3)=C(C)Nc3nc(-c4ccccc4)nn32)c1OC (configuration not stated) | 1% | 3% | -25% | -1% | 18µM*
CN(CCOc1ccc(Cl)cc1)C(=O)c1ccccc1SCC(=O)N1CCCC1 | 1% | . | -15% | 0% | 13µM*
O=C(Nc1cccc(S(=O)(=O)N2CCCCC2)c1)c1ccccc1NS(=O)(=O)c1ccc(F)cc1 | 14µM* | 3% | -11% | 0% | ?
COCC(=O)Nc1cc(C(=O)N2CC3(C)CC2CC(C)(C)C3)c2c(c1)nc(-c1ccncc1)n2C (configuration not stated) | 0% | . | . | . | .
Cc1ccccc1OCC(=O)Nc1ccc2c(c1)Cc1ccccc1-2 | ? | 0% | 6% | 0% | .
O=S(=O)(c1ccc2c(c1)CCCC2)N1CCN(c2nc(-c3ccccc3)nc3ccccc23)CC1 | 0% | . | -3% | . | -5%
Cc1cnc(-n2ncc(C(=O)N(C)C3CCOC3)c2C)nc1-c1ccc(F)cc1 (configuration not stated) | -1% | . | . | . | .
